Compounds without any hit were thinned out: in the full panel of roughly 83,000, 20% have a hit.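 The test compound was applied at a single concentration to cells in 96-well plates for 48 hours, and percent growth was recorded.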 Unmarked numbers belong to inactive results. Active and inactive are the calls of the source. The calls were made as follows: active = growth percent below 10; inactive = the rest.
Legend:
Test in all cases: NCI-60 one-dose screen, 48 h (100 = growth as untreated, 0 = no growth, -100 = all killed)
Details in all cases: 10 µM
T-47D breast = tested on: T-47D breast
BT-549 breast = tested on: BT-549 breast
MDA-MB-435 melanoma = tested on: MDA-MB-435 melanoma
SW-620 colon = tested on: SW-620 colon
MCF7 breast = tested on: MCF7 breast
HCT-116 colon = tested on: HCT-116 colon
HCC-2998 colon = tested on: HCC-2998 colon
KM12 colon = tested on: KM12 colon
MDA-MB-468 breast = tested on: MDA-MB-468 breast

SMILES	growth (T-47D breast)	growth (BT-549 breast)	growth (MDA-MB-435 melanoma)	growth (SW-620 colon)	growth (MCF7 breast)	growth (HCT-116 colon)	growth (HCC-2998 colon)	growth (KM12 colon)	growth (MDA-MB-468 breast)
CONC[C@]1(C)C=C2C(=O)[C@](C)(O)C3(CC3)C(C)=C2[C@H]1O	0.0161% (active)	-63.6% (active)	-84.7% (active)	3.2% (active)	-36.3% (active)	14.5%	-76.9% (active)	7.08% (active)	-90.8% (active)
CN(C)c1cccc2c(S(=O)(=O)Nc3cccc(-c4csc(NC(=O)CCCCCN5CCN(c6cc7c(cc6F)C(=O)N(C6CCC(=O)NC6=O)C7=O)CC5)n4)c3)cccc12 (configuration not stated)	74.7%	85.6%	95.2%	98.6%	73.5%	68.3%	111%	104%	59.7%
O=C(NO)c1ccc(CNc2nc(-c3ccccc3)c3ccccc3n2)cc1	-13.1% (active)	18.1%	4.16% (active)	-58.2% (active)	7.92% (active)	4% (active)	-63.9% (active)	11.6%	-0.98% (active)
COc1cccc(COc2ccc(/C=C3\Oc4cc(O)ccc4C3=O)cc2)c1	44.3%	15.3%	37.2%	36%	37.8%	1.73% (active)	25.2%	26.1%	12.2%
Cc1ccc(C(=O)N/C(=C2/OCCN2C)[P+](c2ccccc2)(c2ccccc2)c2ccccc2)cc1	55.3%	86.8%	54.4%	84.1%	56.4%	57.9%	75.1%	55.4%	-13.3% (active)
Cc1ccc(NC(=O)c2ccc(-n3c(=O)[nH]c4ccccc4c3=O)cc2)cc1	80.4%	24.4%	102%	113%	87.5%	92.4%	108%	96.7%	82.2%
Cc1cccc(NC(=O)CSc2nc3ccc(F)cc3c(=O)n2-c2ccc(Cl)cc2)c1C	91.5%	32%	83.4%	80.1%	69.5%	44.8%	94.5%	88.8%	80.7%
Cc1ccc(C(=O)Nc2ccc(-n3c(C)nc4c(cnn4-c4ccccc4)c3=O)cc2)cc1	34.6%	59.2%	70.5%	86.2%	47.8%	51.5%	88.4%	77.5%	21.1%
CC(=O)Nc1nc(-c2ccc(N3CCN(C)CC3)c(NS(=O)(=O)c3ccc(C(F)(F)F)cc3)c2)cs1	25.4%	-29.4% (active)	6.38% (active)	-41.6% (active)	6.99% (active)	-75.8% (active)	15.4%	2.44% (active)	-29.3% (active)
C=C1CCC2C3(C)COC(c4cc(F)cc(F)c4)OC3CCC2(C)C1C/C=C1/C(=O)OCC1O (configuration not stated)	-50.1% (active)	-81.1% (active)	-64.2% (active)	-61.9% (active)	-45.8% (active)	-69.2% (active)	-79.9% (active)	-77.9% (active)	-58.2% (active)
CCCCSc1nc(Nc2ccc(/C(C)=N/NC(N)=S)cc2)c(C#N)c(-c2ccc(F)cc2)n1	46.8%	31.5%	78.6%	67.7%	41.3%	36.3%	66.9%	60.2%	-1.25% (active)
N#Cc1ccc(-c2nn(-c3ccc(C(=O)O)cc3)cc2CNc2cccc(Br)c2)cc1	35.4%	1.51% (active)	59%	61.2%	48.2%	19.9%	4.19% (active)	22.4%	66%
C[C@H]1[C@H](C)CC[C@]2(COC(=O)CCC(=O)NCC#CCN3CCNCC3)CC[C@]3(C)C(=CC[C@@H]4[C@@]5(C)CCCNC(C)(C)[C@@H]5CC[C@]43C)[C@H]12	40%	55.4%	32.4%	-2.55% (active)	1.4% (active)	10.5%	-41.7% (active)	32.4%	17.9%
CCCn1c(=O)c2[nH]c(-c3ccc(OCc4nc5ccc(F)cc5[nH]4)cc3)nc2n(CCC)c1=O	-17.8% (active)	6.64% (active)	47.8%	17.1%	8.76% (active)	3.12% (active)	83.2%	55.7%	-12.7% (active)
O=C(/C=C/Nc1ccccc1)c1ccc2c(c1)Nc1ccccc1S2	78.1%	95.6%	85%	89.3%	68.6%	79.2%	95.4%	87%	61.5%
O=C1N/C(=N\c2nccs2)S/C1=C\c1cccs1	22.5%	44.2%	41.9%	30%	15.4%	15.5%	40.8%	28.1%	10.4%
CC1(C)CC[C@]2(C(=O)N3CCOCC3)CC[C@]3(C)C(=CC[C@@H]4[C@@]5(C)CC[C@H](NCO)C(C)(C)[C@@H]5CC[C@]43C)[C@H]2C1	-72.4% (active)	-92.2% (active)	-96.4% (active)	-88.8% (active)	-80.3% (active)	-88.9% (active)	-78.1% (active)	-90.5% (active)	-97% (active)
CC1=C2C(=C[C@@](C)(COCOCCCl)[C@@H]2O)C(=O)[C@](C)(O)C12CC2	-15.8% (active)	-81.2% (active)	-81.1% (active)	0.591% (active)	-46.2% (active)	12.6%	-91.7% (active)	0.906% (active)	-89.9% (active)
CC1(c2ccccc2)NC(=O)N(CC(=O)Nc2ccc(C(=O)/C=C/c3ccc(Cl)cc3)cc2)C1=O (configuration not stated)	10.4%	1.57% (active)	-76.4% (active)	-58.9% (active)	-66.6% (active)	-69.1% (active)	-99.1% (active)	-81.4% (active)	-9.47% (active)
O=C1c2ccccc2C(=O)c2c1c(C(=O)c1ccc(Cl)cc1)n1c2ccc2c3ccccc3ccc21	104%	119%	114%	101%	93%	104%	116%	103%	112%
O=C(c1ccc(Cl)cc1)C1[C@H](c2ccccc2Br)[C@@H](c2ccccc2)NC12C(=O)Nc1ccc(Cl)cc12 (some centres not stated)	22%	75.9%	-35.1% (active)	8.7% (active)	0.103% (active)	7.63% (active)	-0.337% (active)	8.12% (active)	-40.2% (active)
Nc1nc2c(F)c(F)c(F)c(F)c2s1	91.3%	105%	101%	106%	93.7%	113%	116%	99.9%	97.9%
O=C(Nc1cccc(C(F)(F)F)c1)c1cncc(C#Cc2cnc3cccnn23)c1	13.5%	15.4%	25.6%	34.3%	8.36% (active)	15.4%	46.9%	7.46% (active)	47.8%
CN1C(=O)N(C)C2SC(N/N=C/c3ccccc3F)=NC21 (configuration not stated)	64.3%	45.4%	-16.6% (active)	47.4%	32%	37.5%	88.5%	45.2%	0.576% (active)
COc1cccc(-c2nn(-c3ccccc3)cc2-c2ccnc(NCCCNC(=O)Nc3ccc(F)cc3)c2)c1	4.77% (active)	-20.6% (active)	-59% (active)	14.5%	-15.5% (active)	6.26% (active)	-25.1% (active)	5.44% (active)	-54.7% (active)
Cc1ccc(CSc2nc(-c3ccc(F)cc3)c(C#N)c(=O)[nH]2)cc1	86.5%	84.2%	106%	102%	89.2%	98.5%	115%	97%	126%
O=C(NO)c1ccc(-c2nc3ccc4[nH]ncc4c3c3c2CCCC3)cc1	-8.47% (active)	-50.2% (active)	-78.1% (active)	1.77% (active)	-20.8% (active)	2.92% (active)	-67.4% (active)	-28.3% (active)	-90.3% (active)
Oc1ccc(/C=C2\CCCc3cc4ccc(O)cc4[o+]c32)c(O)c1	18.3%	23.3%	-40.7% (active)	20.5%	10.8%	15.7%	31%	6.02% (active)	-13.8% (active)
